Results from the supplement of paper PMC7866885, “A novel bicyclic 2,4-diaminopyrimidine inhibitor of Streptococcus suis dihydrofolate reductase” (PeerJ, 2021).
± gives the standard deviation.

test system: Streptococcus suis HE06; assay: percent growth relative to DMSO control; higher = less growth inhibition; conditions: 10 µM; incubation time 18 h
Description: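 CLSI broth microdilution: 5x10^4 CFU of Streptococcus suis (strain P1/7 or HE06) incubated with 10 µM Pathogen Box compound in cation-adjusted Mueller Hinton broth, 37 °C, 5% CO2, 18 h. Growth read as OD600 and expressed as percent of the DMSO-treated control (100%); mean ± SD of three independent experiments.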

| SMILES | percent growth [%] |
| --- | --- |
| CCC(C)NC(=O)c1ccc(NC(=O)C2(c3ccccc3)CCCC2)cc1 (stereo not drawn) | 105 ± 27 |
| COc1ccc(C(=N)N)cc1-c1cn(-c2ccc(C(=N)N)cc2)nn1 | 105 ± 42 |
| CC(=O)NC[C@H]1CN(c2ccc(N3CCSCC3)c(F)c2)C(=O)O1 | 3.44 ± 3.9 |
| CCOC(=O)c1cc(-c2csc(Nc3c(C)cc(C)cc3C)n2)on1 | 91.3 ± 6 |
| COc1cccc(OC)c1C(=O)Nc1ccc(Cl)c(-c2nc3ccccc3s2)c1 | 98.9 ± 8.3 |
| Cc1cccc(NC(=O)c2cc(S(=O)(=O)N(C)c3ccc(F)cc3)ccc2Cl)n1 | 111 ± 31 |
| Nc1ncnc2c1ncn2[C@@H]1O[C@H](COS(=O)(=O)NC(=O)c2ccccc2O)[C@@H](O)[C@H]1O | 97.4 ± 8.2 |
| COc1nc2ccc(Br)cc2cc1[C@@H](c1ccccc1)[C@@](O)(CCN(C)C)c1cccc2ccccc12 | 59.8 ± 13 |
| COC(=O)c1c(NC(=O)c2c(F)c(F)c(F)c(F)c2F)sc2c1CCCCC2 | 105 ± 7.8 |
| CCCCS(=O)(=O)Nc1ccc2cnn(C)c2c1 | 92.3 ± 11 |
| COc1ccc(-c2cnc3ccc(NCc4ccc(S(N)(=O)=O)cc4)nn23)cn1 | 85.1 ± 6.3 |
| NCCC(O)C(=O)N[C@@H]1C[C@H](N)[C@@H](OC2O[C@H](CN)[C@@H](O)[C@H](O)[C@H]2O)[C@H](O)C1OC1O[C@H](CO)[C@@H](O)[C@H](N)[C@H]1O (stereo partly drawn) | 104 ± 4.8 |
| O=C(c1ccc(F)cc1)N(CCNc1ccccc1)c1ccccc1 | 106 ± 17 |
| O=C(C1CCN(c2cc(-n3cccc3)ncn2)CC1)N1CCc2ccccc2C1 | 106 ± 15 |
| COc1ccc(CCN2CCC(NCc3cccc(N(C)C)c3)CC2)cc1 | 98.6 ± 35 |
| COc1cc(C(F)(F)F)nc2ccc(C)c(N)c12 | 101 ± 4.2 |
| c1csc(-c2cnc3sc(NCC4CCOCC4)nn23)c1 | 109 ± 22 |
| CC(C)(CN)c1nc(-c2ccc(Cl)c(O)c2)c(-c2ccnc(N)n2)[nH]1 | 90.9 ± 6.5 |
| COc1ccc(-c2nnc3ccc(-c4cccc(C(C)C)c4)cn23)cc1OC | 97.1 ± 15 |

| SMILES | percent growth [%] |
| --- | --- |
| CCc1c(C)nc(-n2nc(C)cc2NC(=O)c2ccccc2SC)[nH]c1=O | 0.0799 ± 0.092 |
| NC(=O)c1cc(-c2ccsc2)ccc1OCCOc1ccccc1 | 118 ± 40 |
| OCCc1ccc(Nc2nccc(-c3nnc4ccccn34)n2)cc1 | 92.9 ± 6.6 |
| Cc1cc(Nc2ccc(C(F)(F)F)cc2)n2ccnc2n1 | 113 ± 12 |
| CC(Oc1cccc(Cl)c1)C(=O)Nc1ccc2oc(-c3ccncc3)nc2c1 (stereo not drawn) | 75.2 ± 17 |
| Cc1ccc(C(=O)Nc2ccc(S(=O)(=O)O)c3cc(S(=O)(=O)O)cc(S(=O)(=O)O)c23)cc1NC(=O)c1cccc(NC(=O)Nc2cccc(C(=O)Nc3cc(C(=O)Nc4ccc(S(=O)(=O)O)c5cc(S(=O)(=O)O)cc(S(=O)(=O)O)c45)ccc3C)c2)c1 | 78.7 ± 8.8 |
| Nc1ncnc2c1ncn2C[C@@H](O)[C@@H](O)C(=O)O | 75.9 ± 17 |
| COc1cc(NC(C)CCCN)c2ncccc2c1 (stereo not drawn) | 90.6 ± 4 |
| CC(C)(C)C1CCC(CC2=C(O)C(=O)c3ccccc3C2=O)CC1 (stereo not drawn) | 17.3 ± 28 |
| O=C(Nc1nnc(S)s1)c1cc(Br)ccc1Cl | 107 ± 10 |
| Cc1cccc(Cn2ccc(NC(=O)c3ccc4c(c3)OCO4)n2)c1 | 75.3 ± 22 |
| COc1ccc(-c2onc(C(F)(F)F)c2-c2ccc(Cl)cc2)c(O)c1 | 26.1 ± 45 |
| NCCCC(N)(C(=O)O)C(F)F (stereo not drawn) | 84.8 ± 12 |
| O[C@@H](c1cc(C(F)(F)F)nc2c(C(F)(F)F)cccc12)[C@H]1CCCCN1 | 94 ± 6.1 |
| CC(C)(C)c1cc(C(=O)N2CCN(c3nccnc3C#N)CC2)n(Cc2ccccc2)n1 | 93.1 ± 32 |
| CC(=O)Oc1ccccc1C(=O)Nc1ncc([N+](=O)[O-])s1 | 42.5 ± 18 |
| CC(C)C(Oc1cccc2ccccc12)C(=O)O (stereo not drawn) | 87 ± 4.3 |
| CO[C@@H](C(=O)N1Cc2[nH]nc(NC(=O)c3ccc(N4CCN(C)CC4)cc3)c2C1)c1ccccc1 | 82.9 ± 11 |
| Cc1nn2c(=O)c3c([nH]c2c1-c1ccc(Cl)cc1)CCCC3 | 0.386 ± 8.7 |
